Assay outcomes: PubChem, several laboratories
Sampled rows, rich in hits. Any-hit rate of the full collection: about 2.3%.
MITF TRPM1 inh: reduces MITF-dependent TRPM1 promoter luciferase signal. inhibition, % at 12.5 µM. 330,000 tested, 0.83% active. SK-MEL-5 TRPM1 promoter luciferase, 24 h. AID 488899;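 active means mean inhibition across replicates of 60% or more, whatever share of single replicates reaches that level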
Shn3 inh set2: reduces Shn3 3'UTR luciferase signal in osteoblasts; Clone20 osteoblast Shn3 3'UTR firefly luciferase, 24 h; inhibition, % at 12.5 µM; 360,000 tested, 0.52% active; AID 588674;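 active means mean inhibition of at least 75% with every replicate also reaching 75%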
LMP1 NFkB inh: inhibitors of Epstein-Barr LMP1-induced NF-kappaB reporter; inhibition, % at 12.5 µM; LMP1-induced NF-kappaB luciferase reporter cells, luminescence; 350,000 tested, 0.69% active; AID 504558; in the data active means inhibition above about 41%
697 NFkB inh: lowers PMA/ionomycin-induced NF-kB signal in 697 B cells. 697 B-cell NF-kB luciferase reporter, 16 h. inhibition, % at 4 µM. 330,000 tested, 0.33% active. AID 435022; in the data active means inhibition above about 35%
Jurkat NFkB inh: inhibitors of the PMA/ionomycin-induced NF-kB reporter in Jurkat cells. PMA/ionomycin-induced NF-kB luciferase reporter, luminescence. inhibition, % at 4 µM. 330,000 tested, 0.53% active; in the data active means inhibition above about 50%
Gli-Sufu antag: blocks Gli-Sufu signaling in a luciferase reporter; 340,000 tested, 0.74% active; Sufu-KO-LIGHT fibroblasts, Gli luciferase reporter luminescence; AID 588413; inhibition, % at 5 µM;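 active means inhibition above about 55%, limit read from the data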
Gli-Sufu confirm: confirmation of Gli-SUFU pathway antagonists | shares compounds with Gli-Sufu antag | Sufu-KO-LIGHT cells, Gli luciferase reporter, luminescence | inhibition, % at 5 µM | 2,500 tested, 40% active;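 active means mean inhibition at 5 µM reaching about 45%, limit read from the data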
Gli cytotox: counter-screen for Gli-SUFU antagonists: cytotoxicity. shares compounds with Gli-Sufu antag. Sufu-KO-LIGHT cells cytotoxicity, ATP luminescence. cytotoxicity, % at 5 µM. 2,500 tested, 32% active. AID 651994;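 active means mean cytotoxicity at 5 µM above about 25%, limit read from the data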;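 further: cells exposed to compound overnight for roughly 16 to 18 hours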
Wnt3a cs: counter-screen for Gli-SUFU antagonists: Wnt3a reporter inhibition. shares compounds with Gli-Sufu antag. Wnt-LIGHT cells, Wnt3a-driven luciferase reporter, luminescence. inhibition, % at 6.25 µM. 2,500 tested, 20% active. AID 651995;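 active means mean inhibition above about 25%, limit read from the data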
A number is an active result; 0 = inactive; - = not tested or not shown.

SMILES	MITF TRPM1 inh	Shn3 inh set2	LMP1 NFkB inh	697 NFkB inh	Jurkat NFkB inh	Gli-Sufu antag	Gli-Sufu confirm	Gli cytotox	Wnt3a cs
CCOC(=O)C1(CCOc2ccccc2)CCN(Cc2cccc(OC)c2OC)CC1	0	0	0	0	0	56	0	0	0
O=C(Nc1ccc(N2CCCCCC2)cc1)c1ccccc1Cl	0	0	0	0	0	0	-	-	-
O=C(Nc1ccc2ncccc2c1)c1cccc(Br)c1	0	0	0	0	0	0	-	-	-
CCCC(=O)Nc1c(C(=O)OCC)[nH]c2ccccc12	0	0	0	0	0	75	0	0	0
COc1ccc(C2=Nc3ccccc3NC(=O)C2N(CCCn2ccnc2)C(=O)c2cccc(S(C)(=O)=O)c2)cc1 (stereo not drawn)	-	0	-	-	-	-	-	-	-
O=C(Nc1ccc([N+](=O)[O-])cc1)c1ccccc1	0	0	0	0	0	0	-	-	-
Clc1nnc(Cl)c2c1ncn2Cc1ccccc1	0	0	0	0	0	0	-	-	-
C[C@H](CO)N1C[C@H](C)[C@@H](CN(C)C(=O)Nc2ccccc2)Oc2ccc(NC(=O)Nc3ccc(C(F)(F)F)cc3)cc2C1=O	0	0	0	0	0	0	-	-	-
COc1cccc(CNC(=O)CCNS(=O)(=O)c2ccc(Br)s2)c1	0	0	0	0	0	0	-	-	-
CCCOc1ccccc1C1CC(=O)Nc2cc3c(cc21)OCCO3 (stereo not drawn)	0	87.3	0	0	0	65.9	65.3	59.9	0
COc1cc(/C=N/Nc2ccc3ccccc3c2)ccc1OC(=O)c1ccco1	0	0	0	0	0	0	-	-	-
CC(C)CNC(=O)/C=C/C=C/CCCC/C=C/c1ccc2c(c1)OCO2	0	0	0	0	0	0	-	-	-
CCCNC(=O)/C(=C/c1cn(S(=O)(=O)N(C)C)c2ccccc12)NC(=O)c1ccc(OC)cc1	0	0	0	0	0	0	-	-	-
CCCCc1nnc(SCc2ccc(OCC)cc2)n1N	0	0	0	0	0	0	-	-	-
CN(C)S(=O)(=O)c1ccc(NC(=S)NC(=O)C2CCC2)cc1	0	0	0	0	0	0	-	-	-
Cc1cc(C)cc(OCC2CNC(=O)O2)c1 (stereo not drawn)	-	0	0	-	-	-	-	-	-
CCOC(CNC(=O)c1ccc(CNC(=O)c2ccc(OC)c(OC)c2)cc1)OCC	0	0	0	0	0	0	-	-	-
O=C(CN1C(=O)COc2ccc(S(=O)(=O)N3CCCCC3)cc21)NCc1ccc(Cl)cc1	0	0	0	0	0	59	0	25	0
O=C(C[C@@H]1C/C=C\C[C@H](NC(=O)OCC2c3ccccc3-c3ccccc32)C(=O)OC[C@@H]2CCCN2C1=O)NCCO	0	0	0	0	0	0	-	-	-
CCC(C)(C)C1CCC2(CC1)NC(=O)N(CC(=O)Nc1cc(C(F)(F)F)ccc1N1CCOCC1)C2=O (stereo not drawn)	0	0	0	0	0	0	-	-	-
CC(=O)c1ccc(-n2cc(-c3ccc(C(C)(C)C)cc3)[n+]3c2SCCC3)cc1	0	0	0	0	0	73.4	64.8	0	0
OC1(c2ccc3ccccc3c2)CCN(Cc2ccccc2)C1 (stereo not drawn)	0	0	0	0	0	0	-	-	-
CCOC(=O)C1(CCOc2ccccc2)CCN(Cc2cccc3c2OCO3)CC1	0	0	0	0	0	0	-	-	-
COc1ccc(CCN2C(=O)NC(NC(=O)CC(C)C)(C(F)(F)F)C2=O)cc1OC (stereo not drawn)	0	0	0	0	0	0	-	-	-
O=C(C[C@@H]1C/C=C\C[C@H](NC(=O)OCC2c3ccccc3-c3ccccc32)C(=O)O[C@H](c2ccccc2)CNC1=O)NCCO	0	0	0	0	0	0	59.2	33.6	0
SMILES	MITF TRPM1 inh	Shn3 inh set2	LMP1 NFkB inh	697 NFkB inh	Jurkat NFkB inh	Gli-Sufu antag	Gli-Sufu confirm	Gli cytotox	Wnt3a cs
CCNC(=O)/C(C#N)=C/c1c(N(Cc2ccccc2)Cc2ccccc2)nc2ccccn2c1=O	0	0	0	0	0	88	0	0	0
Cn1c(/C=C/c2ccccc2[N+](=O)[O-])nc2ccccc2c1=O	0	0	0	0	0	0	-	-	-
COc1ccc(/C=C2\C(=O)NCC(=O)N2C)cc1	0	0	0	0	0	0	-	-	-
COc1ccc(NC(=O)COCC(=O)Nc2ccc(C)cc2)cc1	0	0	0	0	0	0	0	0	0
N#CCCN(Cc1ccccc1)C(=S)Nc1ccc(F)cc1	0	-	0	0	0	0	-	-	-
CN1c2ccsc2C(O)=C(C(=S)Nc2ccc(F)c(Cl)c2)S1(=O)=O	0	0	0	0	0	0	-	-	-
CCN1CCC2(CC1)N=C(c1ccc(F)cc1)C(=S)N2	0	0	0	0	0	0	-	-	-
COc1ccc2[nH]c3c(c2c1)CCNC3c1ccc([N+](=O)[O-])o1 (stereo not drawn)	0	0	0	0	0	0	-	-	-
COc1cccc(-n2c(Cc3cc(=O)[nH]c(=O)[nH]3)nnc2SCC(=O)N2CCCC2)c1	0	0	0	0	0	0	-	-	-
Cc1cccc2cc(-c3ccccc3)c(-c3ccccc3)c[n+]12	0	0	0	-	-	62	52	29	0
CCOc1ccccc1CNS(=O)(=O)c1cc(-c2cc(C)no2)ccc1OC	0	0	0	0	0	0	-	-	-
COC(=O)c1sc2nc(C)cc(C)c2c1N	0	0	0	0	0	0	-	-	-
O=c1nc2ccccc2c(NS(=O)(=O)c2ccccc2)n1-c1ccccc1	0	0	0	0	0	83	0	0	0
CN1/C(=C\C(=S)NC(=O)c2cccc(Br)c2)C(C)(C)c2ccccc21	0	0	0	0	0	72.3	56.0	0	0
O=C(c1ccc(-c2cc3ccccc3oc2=O)cc1)N1CCN(c2ccc(Cl)cc2[N+](=O)[O-])CC1	0	0	0	0	0	0	-	-	-
CCN(CC(=O)Nc1ccc(NC(C)=O)cc1)C(=O)c1ccc(N(C)S(=O)(=O)c2ccc(C)cc2)cc1	0	0	0	-	-	0	-	-	-
CCOc1ccc(/C=C2\SC(=S)N(CCC(=O)N(CCO)c3ccccc3)C2=O)cc1	0	0	0	0	0	0	0	0	0
O=C(O)CN1C(=O)/C(=C2\C(=O)N(Cc3ccccc3Cl)c3ccccc32)SC1=S	0	0	-	-	-	57	0	0	0
Cn1ncc(Cl)c1C(=O)N1CCN(C23CC4CC(CC(C4)C2)C3)CC1	0	0	0	0	0	99	0	0	0
Cc1cccc(NS(=O)(=O)c2ccc(C)c(NS(=O)(=O)c3cccs3)c2)c1	0	0	0	0	0	96	0	0	0
CC(=O)Nc1cccc(/C(C)=N/NC(=O)c2ccc3c(c2)OCO3)c1	0	0	0	0	0	0	-	-	-
COc1ccc(Nc2nc(N3CCCCC3)c3ccccc3n2)cc1	0	0	0	0	0	58	49	39	0
COc1cccc(-c2cc(C(F)(F)F)n3nc(N)nc3n2)c1	0	0	0	0	0	78	0	0	0
